Test results from PubChem BioAssay (EPA / NIEHS).
Calls of active or inactive are those of the source. Rule for the calls: active = hit-call score of the fitted dose curve at least 0.9, where 1 is the maximum; inactive = score below 0.9.

Experiment: CCTE_Harrill_HTTr_Viability_MCF7: CCTE's 6-hour Cell Viability Assessment for the High-Throughput Transcriptomics (HTTr) Platform, in MCF-7 cells cultured in DMEM + 10% fetal bovine serum, Harrill Lab (AID 2284010)
From the text: This is a cell-based assay that evaluates cell viability using high content imaging to evaluate membrane integrity using propidium iodide dye exclusion in a 384 well format.One of seven assay components measured from the CCTE_Harrill_HTTr_Viability assay. This was part of a full screening experiment. This is a cell-based assay that evaluates cell viability in MCF-7 cells cultured in DMEM + 10% fetal bovine serum. High content imaging is used to evaluate membrane integrity using propidium iodide dye exclusion. Measurements are taken at 6 hours after chemical dosing in 384-well format.The assay component endpoint CCTE_Harrill_HTTr_Viability_MCF7 was analyzed with bidirectional fitting relation to DMSO as the negative control and baseline of activity. Using a type of viability reporter, gain-of-signal activity can be used to evaluate membrane integrity using propidium iodide dye exclusion to understand changes in cytotoxicity. To generalize the intended target to other relatable targets, this assay endpoint is annotated to cell cycle, where the subfamily is cytotoxicity.
Chemicals were tested in MCF7 cells in an eight point dilution series with a six hour exposure duration.

Question: With `CCCCCCCCN(C)CCCCCCCC` as the compound, how does the outcome read?
Answer: inactive

Question: With `O=CCCCC=O` as the compound, how does the outcome read?
Answer: inactive

Question: With `Cc1occc1C(=O)Nc1ccc(C(=O)N2CCC(F)(F)/C(=C\C(=O)N3CCC(N4CCCCC4)CC3)c3ccccc32)cc1` as the compound, how does the outcome read?
Answer: inactive

Question: With `c1ccc2ccccc2c1` as the compound, how does the outcome read?
Answer: inactive

Question: With `CCO[Si](CCCNC(N)=O)(OCC)OCC` as the compound, how does the outcome read?
Answer: inactive

Question: Which AC50 does the source give for `CCOC(=O)O[C@H](C)OC(=O)c1ccc2c(c1)cc(C(=O)NC1CCN(C(C)C)CC1)n2Cc1cc(-c2ccc(Cl)s2)on1` here?
Answer: 76.7 µM (active)

Question: With `O=C(O)Cn1c(=O)n(Cc2ccc(Br)cc2F)c(=O)c2ccc(Cl)cc21` as the compound, how does the outcome read?
Answer: inactive

Question: For `CCCC(=O)OCCC(C)C`, which outcome is on record?
Answer: inactive

Question: For `CCCCCCCCOC(=O)c1cc(O)c(O)c(O)c1`, which outcome is on record?
Answer: inactive

Question: For `CC[C@H](NC(=O)c1cc(F)ccc1NS(=O)(=O)c1cccc2cccnc12)c1ccccc1`, which outcome is on record?
Answer: inactive

Question: For `COc1ccc2cc(S(=O)(=O)N[C@H](CC(=O)N[C@H](Cc3ccc(CN4[C@H](C)CCC[C@@H]4C)cc3)C(=O)N(C)C(C)C)c3ccc4c(c3)OCO4)ccc2c1`, which outcome is on record?
Answer: inactive

Question: For `O=c1[nH]sc2ccccc12`, which outcome is on record?
Answer: inactive

Question: With `CC(C)(O)c1ccc(CNC(=O)c2cccnc2Oc2ccc3nonc3c2)cc1` as the compound, how does the outcome read?
Answer: inactive

Question: Which outcome does the source give for `O=C(OCCCCCCOC(=O)c1ccccc1)c1ccccc1` here?
Answer: inactive

Question: For `O=C(O)Cc1cc(I)c(Oc2ccc(O)c(I)c2)c(I)c1`, which outcome is on record?
Answer: inactive

Question: Which AC50 does the source give for `NCc1cccc(C2CCN(C(=O)c3ccc(C#Cc4ccccc4F)o3)CC2)c1` here?
Answer: 50 µM (active)

Question: For `Oc1ccc2ccccc2c1`, which outcome is on record?
Answer: inactive

Question: For `CC(C)(C)c1cc(/C=C2\SC(N)=NC2=O)cc(C(C)(C)C)c1O`, which outcome is on record?
Answer: inactive

Question: Which outcome does the source give for `CC(C)(C)c1csc(-c2cc3cc(OCc4ccccc4CC(=O)O)ccc3o2)n1` here?
Answer: inactive

Question: With `CCN(CC)C(=O)c1cc(S(=O)(=O)Cc2ccccc2)c(N2CCC(c3ccccc3)CC2)cc1N(CC)CCN(C)C` as the compound, how does the outcome read?
Answer: inactive

Question: Which outcome does the source give for `O=c1c(-c2ccc(O)cc2)coc2cc(O)cc(O)c12` here?
Answer: inactive

Question: Which outcome does the source give for `CN1C(=O)N(c2ccccc2Br)Cc2cnc(Nc3ccc4c(c3)OCC(CO)O4)nc21` (stereo not given) here?
Answer: inactive

Question: With `O=C(O)c1ccccc1-n1cc(C(=O)O)c(=O)c2cc(Nc3c(F)cc(F)cc3Cl)c(Cl)cc21` as the compound, how does the outcome read?
Answer: inactive

Question: With `Cc1cc2c(cc1C(F)(F)F)N(C(=O)Nc1ccc(Oc3cccnc3C)nc1)CC2` as the compound, how does the outcome read?
Answer: inactive

Question: Which outcome does the source give for `Cc1cc(F)ccc1-c1cc(N2CC[C@@H](O)[C@H]2CO)ncc1N(C)C(=O)C(C)(C)c1cc(C(F)(F)F)cc(C(F)(F)F)c1` here?
Answer: inactive

Question: With `CO[C@H]1/C=C/O[C@@]2(C)Oc3c(C)c(O)c4c(O)c(c(/C=N/N5CCN(C)CC5)c(O)c4c3C2=O)NC(=O)/C(C)=C\C=C\[C@H](C)[C@H](O)[C@@H](C)[C@@H](O)[C@@H](C)[C@H](OC(C)=O)[C@@H]1C` as the compound, how does the outcome read?
Answer: inactive

Question: For `c1ccc(C[n+]2cccc3ccccc32)cc1`, which outcome is on record?
Answer: inactive

Question: Which outcome does the source give for `CCN(Cc1cccnc1)C(=O)c1cccc(Cl)c1[C@]1(C)C(=O)N(Cc2ccc(OC)cc2OC)c2ccc(Cl)cc21` here?
Answer: inactive

Question: With `CCCCCCCCOc1ccc(C(=O)c2ccccc2)c(O)c1` as the compound, how does the outcome read?
Answer: inactive

Question: With `Cc1oc2c(NC(=O)c3c(Cl)cccc3Cl)cccc2c1C(C)(C)O` as the compound, how does the outcome read?
Answer: inactive

Question: Which outcome does the source give for `CCCCCc1ccc(N)cc1` here?
Answer: inactive

Question: Which outcome does the source give for `COc1cc(C(=O)NC2CCN(C)CC2)ccc1Nc1ncc2c(n1)N(C1CCCC1)CC(F)(F)C(=O)N2C` here?
Answer: inactive

Question: For `Clc1cc(Cl)c2c(c1)N=C1CCCCCN1C2`, which outcome is on record?
Answer: inactive

Question: Which outcome does the source give for `CCCCCCCCCCCCO` here?
Answer: inactive

Question: For `CC(C)(c1cc(Br)c(O)c(Br)c1)c1cc(Br)c(O)c(Br)c1`, which outcome is on record?
Answer: inactive

Question: Which outcome does the source give for `Cc1cccc2ccccc12` here?
Answer: inactive

Question: With `CC(=O)N1CCN(c2ccc(OC[C@H]3CO[C@](Cn4ccnc4)(c4ccc(Cl)cc4Cl)O3)cc2)CC1` as the compound, how does the outcome read?
Answer: inactive

Question: For `O=C1O[C@H]([C@@H](O)CO)C(O)=C1O`, which outcome is on record?
Answer: inactive

Question: For `CN(C)C(=O)C1(N2CCCCC2)CCN(CC[C@@]2(c3ccc(Cl)c(Cl)c3)CN(C(=O)c3ccccc3)CCO2)CC1`, which outcome is on record?
Answer: inactive

Question: With `CC1(C)NC(=O)N(c2ccc([N+](=O)[O-])c(C(F)(F)F)c2)C1=O` as the compound, how does the outcome read?
Answer: inactive
